Entries with a potency or affinity are not part of this list. Inconclusive results are not listed.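 Rule for the calls: active = in every test run, a fitted half-maximal concentration for signal decrease at or below twice the highest tested concentration; inconclusive = runs disagree, flat 30 to 70% decrease, or poor fit; inactive = the rest.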
Experiment: miR-122 activators in hepatoma reporter cells, dose response, cell-based, Huh7 psiCHECK-miR122, Renilla luciferase, cherry-picked (AID 651956);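 note: Renilla luciferase from a miR-122 sensor reporter so lower signal means miR-122 activation; 0% = median neutral control wells and -100% = median positive control wells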
Conditions: 48 h; series mostly up to 35 µM; activity change, negative = signal decrease: at the top concentration

Activity change, negative = signal decrease, inactive:
CN1C(=O)c2cc(NC(=O)c3cccc(C(F)(F)F)c3)ccc2OC[C@@H]2O[C@@H](CC(=O)NCCN3CCCC3)CC[C@@H]21 -24.5%, O=C(Oc1c(CN2CCOCC2)cc(Cl)c2cccnc12)c1ccc(F)cc1 18.7%, CCCNC(=O)Nc1ccc2c(c1)C(=O)N(C)[C@@H]1CC[C@H](CC(=O)NCC3CCCCC3)O[C@H]1CO2 -47.3%, O=C(N[C@H]1CC[C@H](CCn2cc(C3(O)CCCC3)nn2)O[C@H]1CO)c1ccccc1F -22.4%, CCCNC(=O)Nc1ccc2c(c1)C(=O)N(C)[C@@H]1CC[C@H](CC(=O)O)O[C@H]1CO2 117%, Cc1cccc(NC(=O)C[C@H]2CC[C@H]3[C@@H](COc4ccc(NC(=O)NC(C)C)cc4C(=O)N3C)O2)c1 -16.5%, C/C=C/c1ccc([C@H]2[C@@H](CO)N(C(=O)C3CC3)[C@H]2CNC(=O)NC(C)C)cc1 6.55%, CC(C)c1ccc(CNC(=O)CSCC(=O)Nc2ccc3ccccc3c2)cc1 -18.8%, O=C(N/N=C/c1ccco1)c1cccc(N2CCCC2=O)c1 104%, C/C=C/c1ccc([C@H]2[C@@H](CO)N[C@@H]2CN(CC(C)C)C(=O)c2ccccn2)cc1 179%, CN(Cc1ccccc1)C(=O)COC(=O)c1ccccc1Nc1ccccc1 52.7%, COCC(=O)Nc1ccc2c(c1)C(=O)N(C)[C@@H]1CC[C@H](CC(=O)Nc3cn(C)nc3C)O[C@H]1CO2 -30.8%, Cc1cc(C)cc(NC(=O)c2ccc(CSc3nnc(C)s3)cc2)c1 -31.2%, Cc1cccc(NC(=O)Nc2ccc3c(c2)C(=O)N(C)[C@H]2CC[C@@H](CC(=O)NCc4ccccc4Cl)O[C@H]2CO3)c1 4.52%

Source: PubChem BioAssay AID651956 (Broad Institute, 2012)
